# Measurements taken from the supplement of paper PMC6555819.
# Tested on: VDR:RXRa (NR concentration 270 nM, RXRa partner concentration 90 nM)
# Assay: PBM binding z-score (relative to random genomic background probes); higher = stronger binding; sequences stand for … in GC…GCGATTGACAGCGTAGAATGAAGG
# Method: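 Protein-binding microarray (Agilent 4x180K custom design, double-stranded 60-nt probes: 5' GC cap, 34-nt variable region, 24-nt constant primer region; full probe sequence given). Purified or IVT nuclear receptor:RXRα heterodimers (3:1 NR:RXRα, mostly 270:90 nM) or homodimers were incubated for 1 h in PBS with 2% milk and no ligand, then detected with Alexa488 antibodies. Fluorescence from o1-orientation probes (~5 replicates averaged) was converted to z-scores against 500 random hg19 background probes. Variable regions are seed direct-repeat (DR0–DR5) sites, all their single-nucleotide variants and half-site ablations.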
row,Sequence,PBM binding z-score
1,ATCTCTTGGTAAAGTTCAGTGAAAGATCGATAGA,1.6
2,ACAGACAGGTAAGTGAAGGTAACTCAGCTGGACG,-0.31
3,TCTAGTTGGTCAAAGGTCAGACACTCGAAATGCG,4.09
4,ACTATTAGTTGAGGCGAGGGCAACCGATAGGTTG,0.632
5,CGAAATAGGTCATCCAGGACAGTGAATACATTGA,5.63
6,ACTCGGAGGACAAAGGTCAGCGCTACGCCAGTGA,3.41
7,TCGAGTAGGTTAGTCGGGGCATTGAGCCAACATA,1.89
8,CGAACTAGGACAAGGACAGTGAATCTCCGCACGC,-0.159
9,TTACCAAGTTGAGCTGAGGTCGTTGATCCAACTC,2.7
10,ACTTACGGGTCAACCAGGTTATAGCACGCGTATA,6.72
11,GTTACAGGGTCAGCTAGAGGCCAGAGTATGGAAA,3.39
12,CCGGACAGGTGAAAGGTAACTCAGTCTGGTACGC,0.694
13,CCTATTAGTTGACCATAAGGGCAACCGAAGCTCG,1.22
14,GCTTGTAGATCAAGGTTAAGAAAGACTAAGCTAA,0.156
15,CGAACGAGGGCGTGAGTTGATAGCAAATGCCGAT,0.224
16,GCTAGTTGGTCAGTAAAACGTCACACACCGGTCG,-0.225
17,CGTCAAAGTTCCAGGTAACGTAACAGAAAGCAGC,-0.14
18,GCTAGCAGTCCATTTGGGTCACTCAATGACGGGC,0.562
19,CTACCAAGGAGAACAAGGTCGTTGATTACTATTC,1.56
20,TCATATAGGTAATACAGGTGAAAGTAGGCATCTA,1.41

row,Sequence,PBM binding z-score
1,TCATATAGGTAAATGCTAGGTGTAAGTCCGATCT,0.772
2,GCGACTGGGGCAAAGCATGTTACCATAAGGTTGG,-0.497
3,GCTATTAGTTGAAAGGGCAGCCGAATGATTCTCG,0.0527
4,GGCACGAGGGCAAAGTTGATAGCATCTGTCGACG,1.23
5,GAGACTGGGGCATCAGCAGGTTACCATAACTTAA,0.317
6,CCTGGTTGGTCAGGAGGTCACACACCGGATATGA,3.73
7,ATATGTAGGTTACATCCGGGTCAGTCAGGCTATG,2.62
8,CAAGACAGGTGAGAAGGTAACTCAGCCTCGATTA,-0.155
9,CCAGACAGTTGAAAGGTAACTCAGTCTGGTACGC,0.591
10,AGCTCTAGGTAAAGATAGTTCAGTGAATGCAAAT,0.921
11,TCGAGTAGGTTGGGGGCATTCAGAATGGCGTCGA,2.65
12,CCTAGTTGGTCTGGAGGTCACACACCGGATATGA,4.03
13,GCTGCTAGGTCAGGTTGGTCAGCTCACGGGTACG,0.52
14,CAAGACAGGTGAAAGGTAACTCAGTCTGGTACGC,0.87
15,GCTGCTGGGTCAACTGATGGTCAGCTAAAGCTCG,1.82
16,TCTATTTGGTCAAAGGTCACACACTCGAAATGCG,5.41
17,GCTAGCAGGCCAATTGGGTCACTCAATGACGGGC,0.89
18,TCTGCTAGGACAACGATGGTCAGCTAATCTGCTA,-0.784
19,ATCACTAGGTAAGACTCAGTTCAGTGAAGAACGC,0.53
20,AGTCAAAGTTCATCTAGGTAACGTTAGATATGCT,5.11
